# Where a name gives a salt, the structure may show the parent alone. A number with no mark means an inactive call.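 How the source made its calls: active = AUC significantly below DMSO controls by Student t-fit with adjusted P under 0.01; inactive = not significantly reduced.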
# Test system: Haemophilus parainfluenzae
# Experiment: growth AUC normalised to DMSO control (fraction of control); higher = less growth inhibition, active = hit call of the paper
# Settings: 20 µM
# In short: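 Three biological replicates were carried out, with OD578 read hourly for 24 h. Before inoculation at a starting OD578 of 0.01, pathogens were passaged anaerobically twice; plates were pre-reduced mGAM containing 20 μM compound and 1% DMSO, sealed with breathable membranes, and the Haemophilus parainfluenzae medium carried added hemin and NAD. Area under each growth curve was calculated by the trapezoidal rule up to the exponential-to-stationary transition and normalised to DMSO controls on the same plate.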
row,Compound,growth AUC normalised to DMSO control
1,COc1c(O[C@@H]2O[C@H](CO)[C@@H](O)[C@H](O)[C@H]2O)cc2c(c1OC)-c1ccc(SC)c(=O)cc1[C@@H](NC(C)=O)CC2 [Thiocolchicoside],0.996
2,Cn1c(=O)c2c(ncn2CCO)n(C)c1=O [Etofylline],1.02
3,Cc1cc(CC(=O)O)n(C)c1C(=O)c1ccc(Cl)cc1 [Zomepirac sodium salt],0.993
4,CCCCNc1c(C(=O)OCC)c(C)nc2c1cnn2CC [Tracazolate hydrochloride],1.04
5,Cc1noc(NS(=O)(=O)c2ccc(N)cc2)c1C [Sulfisoxazole],0.939
6,CCOC(=O)C(C)(C)Oc1ccc(Cl)cc1 [Clofibrate],1.01
7,COC1=C(OC)C(=O)C(CCCCCCCCCCO)=C(C)C1=O [Idebenone],1.04
8,CC[C@@]1(O)C(=O)OCc2c1cc1n(c2=O)Cc2cc3c(CN(C)C)c(O)ccc3nc2-1 [Topotecan],0.984
9,c1ccc2c(c1)CCCC2C1=NCCN1 (stereo not drawn) [Tetrahydrozoline hydrochloride],0.986
10,NC1CCN(c2nc3c(cc2F)c(=O)c(C(=O)O)cn3-c2ccc(F)cc2F)C1 (stereo not drawn) [Tosufloxacin hydrochloride],0.0424 (active)
11,CNCCC=C1c2ccccc2CCc2ccccc21 [Nortriptyline hydrochloride],0.966
12,CS(=O)(=O)Nc1ccc([N+](=O)[O-])cc1Oc1ccccc1 [Nimesulide],0.982
13,O=c1[nH]c(=O)n([C@H]2C[C@H](O)[C@@H](CO)O2)cc1C(F)(F)F [Trifluridine],1.08
14,NCCCC[C@H](N[C@@H](CCc1ccccc1)C(=O)O)C(=O)N1CCC[C@H]1C(=O)O [Lisinopril],0.992
15,CC[N+](CC)(CC(=O)Nc1c(C)cccc1C)Cc1ccccc1 [Denatonium benzoate],1.05
16,CN[C@@H]1[C@H](O[C@H]2[C@H](O[C@H]3[C@H](O)[C@@H](O)[C@H](NC(=N)N)[C@@H](O)[C@@H]3NC(=N)N)O[C@@H](C)[C@]2(O)CO)O[C@@H](CO)[C@H](O)[C@H]1O [Dihydrostreptomycin sulfate],0.0409 (active)
17,CCCCc1cc2ccccc2c(OCCN(C)C)n1 [Dimethisoquin hydrochloride],0.97

row,Compound,growth AUC normalised to DMSO control
1,"N[C@H]1CONC1=O [(S,-) Cycloserine]",0.989
2,COc1ccc(/C=C/C(=O)Nc2ccccc2C(=O)O)cc1OC [Tranilast],1.01
3,CN(C)CCN(Cc1cccs1)c1ccccn1 [Methapyrilene hydrochloride],0.983
4,CC(N)(Cc1ccc(O)c(O)c1)C(=O)O (stereo not drawn) [(L) Methyldopa],1.04
5,NC(=O)N1c2ccccc2C=Cc2ccccc21 [Carbamazepine],0.989
6,O=C1OCCN1/N=C/c1ccc([N+](=O)[O-])o1 [Furazolidone],0.361 (active)
7,C(=C\c1ccccc1)/CN1CCN(C(c2ccccc2)c2ccccc2)CC1 [Cinnarizine],0.817
8,O=c1[nH]c(=O)n([C@H]2C[C@H](O)[C@@H](CO)O2)cc1I [Idoxuridine],0.942
9,CCCSc1ccc2[nH]c(NC(=O)OC)nc2c1 [Albendazole],1.08
10,NC12CC3CC(CC(C3)C1)C2 [Adamantamine fumarate],1.05
11,CN(CCCCCCCCCCN(C)C(=O)Oc1cccc([N+](C)(C)C)c1)C(=O)Oc1cccc([N+](C)(C)C)c1 [Demecarium bromide],0.923
12,CCOC(=O)/C=C(C)/C=C/C=C(C)/C=C/c1c(C)cc(OC)c(C)c1C [Etretinate],1.03
13,Cc1scc2c1N(C(=O)CN1CCN(C)CC1)c1ccccc1NC2=O [Telenzepine dihydrochloride],1
14,CCc1cccc2c3c([nH]c12)C(CC)(CC(=O)O)OCC3 (stereo not drawn) [Etodolac],1.02
15,C#C[C@]1(O)CC[C@H]2[C@@H]3CCC4=CCCC[C@@H]4[C@H]3CC[C@@]21C [Lynestrenol],0.931
16,CC(C(O)c1ccc(O)cc1)N1CCC(Cc2ccccc2)CC1 (stereo not drawn) [Ifenprodil tartrate],1.01
